From PubChem BioAssay (Tox21)
Where “and” joins values, the source holds several entries; their conditions need not be identical. Equal entries are not always repeated. Results filed as inconclusive are left out. A call without a number means that no potency is given here. Some structures have more than one record in an assay (separate samples or runs), and their calls can disagree. Calls of active or inactive are those of the source. Unless noted, the call rests on the fitted dose curve; in most records, active means well fitted curve in the direction sought with a large enough effect in the repeat runs; inconclusive means weak or mixed curves; inactive means no such curve, though single readings can be large; an effect the other way counts as inactive or inconclusive.

How the values were obtained:
[1] = qHTS assay to identify small molecule antagonists of the estrogen receptor alpha (ER-alpha) signaling pathway using the BG1 cell line in the presence of 0.1 nM 17-beta-estradiol - cell viability counter screen (AID 1259241); conditions: VM7Luc4E2 (BG1) viability, CellTiter-Fluor protease, 22 h, 0.1 nM estradiol agonist added; series mostly up to 92.4 µM; further: nearly all actives have a fitted effect of over 40% in size; further: potency means the concentration at half of the fitted maximal effect
How it was run: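 VM7Luc4E2 cells (endogenous full-length ER-alpha, 4xERE-luciferase), cultured 5 days in charcoal-stripped serum, exposed to compounds with 0.1 nM 17beta-estradiol (final) for 22 hr at 37C. Viability read in same wells as live-cell protease fluorescence after 30 min.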

[2] = qHTS assay to identify small molecule antagonists of the androgen receptor (AR) signaling pathway using the MDA cell line in the presence of 0.5 nM R1881 - cell viability counter screen (AID 1259242); conditions: MDA-kb2 viability, CellTiter-Fluor protease fluorescence, 16 h; series mostly up to 92.4 µM; further: nearly all actives have a fitted effect of over 45% in size; further: potency means the concentration at half of the fitted maximal effect
How it was run: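 Live-cell protease activity was measured by CellTiter-Fluor fluorescence after 30 min. Before that, MDA-kb2 MMTV-luciferase cells had 16 hr at 37C without CO2, exposed to test compounds and 0.5 nM R1881 final.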

[3] = molecular target: Estrogen receptor (Homo sapiens) (UniProt P03372); assay: qHTS assay to identify small molecule antagonists of the estrogen receptor alpha (ER-alpha) signaling pathway using the BG1 cell line in the presence of 0.1 nM 17-beta-estradiol (AID 1259244); conditions: VM7Luc4E2 (BG1) ERE-luciferase, antagonist mode, 0.1 nM E2, 22 h; series mostly up to 92.4 µM; further: nearly all actives have a fitted effect of over 50% in size; further: potency means the concentration at half of the fitted maximal effect
How it was run: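 Luciferase luminescence (ONE-Glo, 30 min at room temperature) was read after 22 hr at 37C exposure to compounds plus 17beta-estradiol at 0.1 nM final. Cells were VM7Luc4E2 with endogenous ER-alpha and an ERE-driven luciferase, pre-cultured 5 days in hormone-depleted medium.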

[4] = qHTS assay to identify small molecule phospholipidosis (PLD) inducers (AID 1259344; active means well fitted curve in the direction sought with a large enough effect; an effect the other way counts as inactive or inconclusive); conditions: HepG2 phospholipidosis, LipidTOX Red imaging, 24 h; series mostly up to 38.3 µM
How it was run: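 Phospholipid accumulation was scored by imaging: fixed, Hoechst-counterstained HepG2 cells stained with LipidTOX Red after 24 h compound exposure at 37 C. Read-outs were pit count and pit intensity per well or per cell, with amiodarone and DMSO controls.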

[5] = qHTS assay to identify small molecule HDAC inhibitors (AID 1259364); conditions: HCT-116 HDAC-Glo I/II luminescence, 2 h; series mostly up to 92.4 µM; further: top concentration of the series differs between compounds; nearly all actives have a fitted effect of over 45% in size
How it was run: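 Luminescence read after 30 min room-temperature HDAC-Glo incubation measures cellular class I/II HDAC activity. Compounds were applied for 2 hr at 37 C to HCT-116 wild-type cells seeded the day before.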

[6] = qHTS assay to identify small molecule HDAC inhibitors - cell viability counter screen (AID 1259365); conditions: HCT-116 viability, CellTiter-Glo ATP luminescence, 2 h; series mostly up to 92.4 µM; further: nearly all actives have a fitted effect of over 50% in size; further: potency means the concentration at half of the fitted maximal effect
How it was run: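 Wild-type HCT-116 cells, 1,500/well, cultured overnight, then compound-treated 2 h at 37 C. Viability measured as ATP luminescence with CellTiter-Glo after 30 min at room temperature.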

[7] = qHTS assay to identify small molecule agonists of the sonic hedgehog signaling (Shh) pathway - cell viability counter screen (AID 1259366); conditions: NIH/3T3 Gli1-Luc viability, CellTiter-Fluor, 24 h; series mostly up to 92.4 µM; further: nearly all actives have a fitted effect of over 50% in size; further: potency means the concentration at half of the fitted maximal effect
How it was run: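 NIH/3T3-derived Gli1-Luc reporter cells, 2,000 per well, received compound after 4 h and were treated about 23 h at 37C. Viability measured in the same wells by CellTiter-Fluor fluorescence after 1 h.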

[8] = qHTS assay to identify small molecule antagonists of the sonic hedgehog signaling (Shh) pathway - cell viability counter screen (AID 1259367); conditions: NIH/3T3 Gli1-Luc viability, CellTiter-Fluor, 24 h; series mostly up to 92.4 µM; further: nearly all actives have a fitted effect of over 55% in size; further: potency means the concentration at half of the fitted maximal effect
How it was run: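 Viability was read by CellTiter-Fluor fluorescence in the same wells, reagent added 23 hr into compound treatment and incubated 1 hr at 37C. The 3T3 Gli1-Luc reporter cells (2,000/well) received conditioned medium after compound and ran 24 hr.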

[9] = qHTS assay to identify small molecule agonists of the sonic hedgehog signaling (Shh) pathway (AID 1259368; calls by dose curve;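 further: NIH/3T3-derived 3T3Gli1-Luc cells carrying a stable Gli1-driven firefly luciferase reporter; nearly all actives have a fitted effect of over 15% in size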); conditions: NIH/3T3 Gli1-Luc reporter, luciferase, 24 h; series mostly up to 92.4 µM
How it was run: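 Luminescence was read after 30 min at room temperature with luciferase reagent. Before that, 3T3Gli1-Luc cells (NIH/3T3 clone, stable Gli1-Luc reporter; 2,000/well) were exposed to compounds for 24 hr at 37C, 5% CO2, compounds being added 4 hr post-plating.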

[10] = molecular target: Androgen receptor (Homo sapiens) (UniProt P10275); assay: qHTS assay to identify small molecule antagonists of the androgen receptor (AR) signaling pathway using the MDA cell line in the presence of 0.5 nM R1881 (AID 1259243); conditions: MDA-kb2 MMTV-luciferase, R1881 0.5 nM, 16 h; series mostly up to 92.4 µM; further: nearly all actives have a fitted effect of over 50% in size; further: potency means the concentration at half of the fitted maximal effect
How it was run: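 Luminescent reporter readout (ONE-Glo, 30 min, room temperature) after 16 hr co-treatment of MDA-kb2 cells with test compounds and 0.5 nM R1881 final, at 37C without CO2. The MMTV-driven luciferase responds to both AR and GR.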

Androgen receptor (Homo sapiens), sequence (P10275 whole entry, looked up): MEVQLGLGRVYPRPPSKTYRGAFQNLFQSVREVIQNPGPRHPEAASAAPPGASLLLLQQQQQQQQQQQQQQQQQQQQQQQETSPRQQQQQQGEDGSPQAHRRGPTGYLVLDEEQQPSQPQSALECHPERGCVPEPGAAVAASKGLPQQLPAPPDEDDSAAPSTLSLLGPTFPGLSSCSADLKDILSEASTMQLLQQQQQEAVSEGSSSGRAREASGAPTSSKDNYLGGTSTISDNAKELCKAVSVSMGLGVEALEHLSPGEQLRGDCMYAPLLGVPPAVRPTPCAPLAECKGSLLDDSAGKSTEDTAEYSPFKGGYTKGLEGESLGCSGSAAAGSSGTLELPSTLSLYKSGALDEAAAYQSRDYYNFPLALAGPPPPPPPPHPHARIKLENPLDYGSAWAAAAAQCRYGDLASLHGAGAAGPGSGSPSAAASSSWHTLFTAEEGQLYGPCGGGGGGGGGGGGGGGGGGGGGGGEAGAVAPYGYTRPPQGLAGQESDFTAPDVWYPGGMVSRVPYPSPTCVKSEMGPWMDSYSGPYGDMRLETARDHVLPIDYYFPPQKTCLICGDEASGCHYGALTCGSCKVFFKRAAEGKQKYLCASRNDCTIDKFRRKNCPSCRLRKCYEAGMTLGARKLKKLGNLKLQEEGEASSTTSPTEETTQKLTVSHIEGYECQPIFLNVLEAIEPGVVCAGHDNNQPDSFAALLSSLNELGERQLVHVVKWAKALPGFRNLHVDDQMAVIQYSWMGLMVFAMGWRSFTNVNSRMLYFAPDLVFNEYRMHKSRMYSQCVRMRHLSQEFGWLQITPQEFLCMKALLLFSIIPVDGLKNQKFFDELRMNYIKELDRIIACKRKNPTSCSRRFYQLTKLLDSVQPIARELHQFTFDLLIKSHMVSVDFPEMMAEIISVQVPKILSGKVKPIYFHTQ
Estrogen receptor (Homo sapiens), sequence (P03372 whole entry, looked up): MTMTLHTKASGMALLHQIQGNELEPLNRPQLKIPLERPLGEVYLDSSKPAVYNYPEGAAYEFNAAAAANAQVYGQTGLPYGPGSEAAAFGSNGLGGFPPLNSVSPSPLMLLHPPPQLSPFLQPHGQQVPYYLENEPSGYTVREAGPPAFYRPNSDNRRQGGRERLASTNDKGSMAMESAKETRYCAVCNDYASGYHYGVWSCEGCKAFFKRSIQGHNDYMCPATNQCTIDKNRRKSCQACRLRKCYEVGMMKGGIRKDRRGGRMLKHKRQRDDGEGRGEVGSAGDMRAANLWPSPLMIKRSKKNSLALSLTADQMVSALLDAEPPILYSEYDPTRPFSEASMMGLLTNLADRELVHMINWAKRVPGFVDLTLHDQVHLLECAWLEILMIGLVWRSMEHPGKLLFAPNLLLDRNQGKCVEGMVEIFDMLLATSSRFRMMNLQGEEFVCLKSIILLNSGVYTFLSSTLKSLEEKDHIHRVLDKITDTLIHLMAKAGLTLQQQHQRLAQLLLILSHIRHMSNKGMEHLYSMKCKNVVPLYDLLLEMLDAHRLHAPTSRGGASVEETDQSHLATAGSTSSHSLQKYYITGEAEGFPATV

SMILES	Potency [1]	Potency [2]	Potency [3]	Potency [4]	Potency [5]	Potency [6]	Potency [7]	Potency [8]	Potency [9]	Potency [10]
CCOc1ccc2c(c1)C(C)=CC(C)(C)N2	inactive	inactive	inactive	inactive	inactive	inactive	inactive	inactive	inactive	
O=C(O)Cn1cnnn1	inactive	inactive	inactive		inactive	inactive	inactive	inactive	inactive	inactive
CCN(CC)C(=S)SSC(=S)N(CC)CC	inactive	inactive	243 nM (active) and 279 nM (active)	inactive	inactive	inactive	243 nM (active) and 99.2 nM (active) and 596 nM (active)	433 nM (active) and 1.25 µM (active) and 2.66 µM (active)	inactive	122 nM (active) and 39.5 nM (active) and 106 nM (active)
CC(C)CCOCc1ccccc1	inactive	inactive	inactive		inactive	inactive		inactive	inactive	inactive
CC(=O)O[C@]1(C(C)=O)CC[C@H]2[C@@H]3C[C@H](C)C4=CC(=O)CC[C@]4(C)[C@H]3CC[C@@]21C	inactive	inactive	inactive	inactive	inactive	inactive		inactive	inactive	
COc1ccc(Cc2cnc(N)nc2N)cc1OC	inactive	inactive	inactive			inactive	inactive	inactive	inactive	inactive
COc1nc(C)nc(Cl)c1NC1=NCCN1	inactive	inactive	inactive		inactive	inactive	inactive	inactive	inactive	
O=c1n(CC2CO2)c(=O)n(CC2CO2)c(=O)n1CC1CO1 (stereo unspecified)	inactive	inactive	inactive	inactive	inactive	inactive	61.1 µM (active)	30.5 µM (active) and 48.6 µM (active)	inactive	
C=CS(=O)(=O)O	inactive	inactive	inactive		inactive	inactive	inactive	inactive	inactive	
CCOc1ccccc1C(N)=O	inactive	inactive		inactive	inactive	inactive	inactive	inactive	inactive	inactive
Nc1nc(=S)c2[nH]cnc2[nH]1	inactive	inactive	inactive			inactive	inactive	inactive	inactive	inactive
CCCCC(CC)COC(=O)CC(C(=O)OCC(CC)CCCC)S(=O)(=O)O (stereo unspecified)	inactive	inactive	inactive	inactive	inactive	inactive		inactive	inactive	
Nc1cc(Cl)c(-c2cc(Cl)c(N)cc2Cl)cc1Cl	inactive	inactive	24.3 µM (active) and 34.4 µM (active)		inactive	inactive		54.4 µM (active) and 38.6 µM (active)	inactive	4.32 µM (active) and 2.17 µM (active)
CCC(C)(Oc1ccc(C2(c3ccc(OC(C)(CC)C(=O)O)cc3)CCCCC2)cc1)C(=O)O (stereo unspecified)	inactive	inactive		inactive	inactive	inactive	inactive	inactive	inactive	inactive
CCc1ccc(C(c2ccc(CC)cc2)C(Cl)Cl)cc1	inactive	inactive				inactive	inactive	inactive	inactive	49.3 µM (active)
COc1cc(C(=S)N2CCOCC2)ccc1O	inactive	inactive				inactive	inactive	inactive	inactive	inactive
CC1COC(=O)O1 (stereo unspecified)	inactive	inactive			inactive	inactive	inactive	inactive	inactive	inactive
Cc1ccc(S(=O)(=O)Oc2ccc(N=Nc3ccc(-c4ccc(N=Nc5c(O)ccc6cc(S(=O)(=O)O)cc(S(=O)(=O)O)c56)c(C)c4)cc3C)cc2)cc1	21.8 µM (active) and 14.1 µM (active)	27.4 µM (active) and 17.8 µM (active)						24.4 µM (active) and 20 µM (active)	inactive	17.3 µM (active) and 20 µM (active)
COC(=O)c1cccc(C(=O)OC)c1	inactive	inactive				inactive		inactive	inactive	inactive

SMILES	Potency [1]	Potency [2]	Potency [3]	Potency [4]	Potency [5]	Potency [6]	Potency [7]	Potency [8]	Potency [9]	Potency [10]
CC1=CC(=O)c2ccccc2C1=O	48.6 µM (active)	43.3 µM (active)	30.6 µM (active) and 29.8 µM (active)		inactive	68.6 µM (active) and inactive	13.7 µM (active) and 13.3 µM (active)	27.3 µM (active) and 13.3 µM (active)	inactive	21.7 µM (active) and 29.8 µM (active)
CC(=O)N[C@@H](CS)C(=O)O	inactive	inactive	inactive	inactive	inactive	inactive		inactive	inactive	
CN(C)c1ccc2nc3ccc(=[N+](C)C)cc-3sc2c1	26.2 µM (active) and 27.3 µM (active) and 29.8 µM (active)	6.11 µM (active) and 1.88 µM (active)	26.2 µM (active) and 27.3 µM (active) and 29.8 µM (active)	inactive		11.7 µM (active) and 24.3 µM (active) and 11.9 µM (active)	26.2 µM (active) and 43.3 µM (active) and 29.8 µM (active)	54.5 µM (active)	inactive	
BrC1CCC(Br)C(Br)CCC(Br)C(Br)CCC1Br (stereo unspecified)	inactive	inactive	inactive		inactive	inactive	inactive	inactive	inactive	inactive
O=Cc1ccc(Cl)cc1	inactive	inactive				inactive	inactive	inactive	inactive	inactive
CCN(CC)C(=O)Nc1ccc(OCC(O)CNC(C)(C)C)c(C(C)=O)c1 (stereo unspecified)	inactive	inactive	inactive		inactive	inactive	inactive	inactive	inactive	inactive
Cc1c(O)cccc1C(=O)N[C@@H](CSc1ccccc1)[C@H](O)CN1C[C@H]2CCCC[C@H]2C[C@H]1C(=O)NC(C)(C)C	8.41 µM (active) and 15 µM (active)	59.5 µM (active) and 26.6 µM (active)		inactive		inactive	1.5 µM (active) and 1.88 µM (active)	2.37 µM (active) and 3.76 µM (active)	inactive	18.8 µM (active)
C#CC(C)(CC)OC(=O)c1ccccc1C(=O)O (stereo unspecified)	inactive	inactive	inactive		inactive	inactive	inactive	inactive	inactive	inactive
Cc1cc(OCCOCC[N+](C)(C)Cc2ccccc2)ccc1C(C)(C)CC(C)(C)C	inactive	43 µM (active) and 26.6 µM (active)	60.8 µM (active) and 29.8 µM (active)		inactive	inactive	48.3 µM (active)		inactive	13.6 µM (active) and 13.3 µM (active)
CCn1cc(C(=O)O)c(=O)c2cc(F)c(N3CCNC(C)C3)c(F)c21 (stereo unspecified)	inactive	inactive	inactive		inactive	inactive	inactive	inactive	inactive	
CC(=O)Nc1ccc(C(=O)CCl)cc1	inactive	inactive and 54.5 µM (active)			inactive	inactive	21.7 µM (active)	inactive	inactive	inactive and 54.5 µM (active)
O=C(OCc1ccccc1)c1ccc(O)cc1	inactive	inactive	inactive	inactive		inactive	inactive	68.6 µM (active) and inactive	inactive	
OCC(CO)N[C@H]1C[C@](O)(CO)[C@@H](O)[C@H](O)[C@H]1O	inactive	inactive			inactive	inactive	inactive	inactive	inactive	inactive
CC(C)(O)CCC(C)(C)O	inactive	inactive	inactive			inactive		inactive	inactive	inactive
CN1C(=O)c2ccc([N+](=O)[O-])cc2C1=O	inactive	inactive	inactive			inactive	inactive	inactive	inactive	inactive
CCCC(=O)c1ccccc1	inactive	inactive				inactive	inactive	inactive	inactive	inactive
CCCCCCCCCCCCCC[P+](CCCC)(CCCC)CCCC	60.8 µM (active) and 30.6 µM (active)	27.1 µM (active) and 21.7 µM (active)			inactive	68.2 µM (active) and 68.6 µM (active)		30.5 µM (active) and 30.6 µM (active)	inactive	1.08 µM (active) and 1.72 µM (active)
Cc1ccc(-c2cc(C(F)(F)F)nn2-c2ccc(S(N)(=O)=O)cc2)cc1	inactive	inactive	inactive			inactive	60.9 µM (active) and 61.1 µM (active) and inactive	54.3 µM (active) and 61.1 µM (active) and inactive	inactive	54.3 µM (active) and 68.6 µM (active)
